# Compound activity (PubChem BioAssay)
# D2 ag-1: activates the human D2 dopamine receptor. P14416. HEK293 T-REx D2 cells, calcium flux agonist mode. activation, % at 2 µM. AID 485358. 340,000 compounds, 0.53% hits;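 active means activation over 3 SD above normal in the single-dose calcium agonist read, cut at about 30% in these data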; further: 0% is about no effect
#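 Agonism scored from kinetic calcium signal (1 read/sec, 180 s) following compound pin transfer, after a 10 s baseline. Cells: HEK293 Trex line expressing inducible D2 receptor coupled to calcium, dye-loaded after overnight culture at 30 C.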
# D2 PAM-1: positive allosteric modulators of human D2 dopamine receptor; HEK293 T-REx D2, calcium flux, EC20 dopamine potentiation; potentiation, % at 10 µM; P14416; AID 485347; 340,000 compounds, 0.34% hits;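 active means potentiation over 3 SD above the plate norm, cut at about 30% in these data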; further: 0% is about no effect
#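 Tetracycline-induced Hek293 Trex D2 cells, force-coupled to calcium, loaded with no-wash calcium dye. Compound added with 180 s kinetic read for agonism, then EC20 dopamine and a further 180 s read for potentiation.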
# D2 antagonist: antagonists of human D2 dopamine receptor; HEK293 TREx D2 cells, calcium flux, dopamine EC80; inhibition, % at 10 µM; 340,000 compounds, 2% hits; P14416; AID 485344; in the data active means inhibition above about 30%; inactive means below that, where a call was filed; further: 0% is about no effect
#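 Calcium flux kinetic readout in an inducible HEK293 TREx D2 line plated overnight at 30 C. After 180 s compound exposure, an EC80 dopamine challenge follows with another 180 s kinetic read to detect antagonism.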
# D2 ag-2: human D2 receptor agonism in beta-arrestin assay; AID 624465; 360,000 compounds, 0.084% hits; DiscoveRx PathHunter D2 beta-arrestin, luminescence, 90 min; 100% = 57 uM dopamine signal; activation, % (concentration not given with the values); P14416; in the data active means activation above about 40%; inconclusive means between about 15% and that limit
#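 DiscoveRx PathHunter D2 beta-arrestin cells (2,100/well) attached overnight, then compound-stimulated 90 min at 37 C in HBSS/10 mM HEPES/0.1% Tween-20 buffer; beta-galactosidase complementation read by luminescence after 1 h at ambient temperature. Dopamine 57 uM final (EC100) as control.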
# D2 PAM-2: human D2 receptor positive allosteric modulation. AID 624464. potentiation, % (test concentration not listed). 360,000 compounds, 0.23% hits. P14416. DiscoveRx D2 beta-arrestin cells, luminescence, 90 min; 100% = 57 uM dopamine signal; in the data active means potentiation above about 50%; inconclusive means mostly about 30% to 49%
#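 D2 cells co-treated with compound plus 50 nM dopamine (EC20) for 90 min at 37 deg C to detect potentiation. Beta-arrestin recruitment was read as enzyme-fragment luminescence after 1 h at ambient temperature. Full response was set by 57 uM dopamine.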
# D3 arrestin ag: D3 receptor agonism confirmed, beta-arrestin readout; shares compounds with D2 ag-1; DiscoveRx D3 beta-arrestin cells, luminescence, 90 min; Potency, µM (series often up to 76.9 µM), for inactives: at the highest dose activation, most hits filed as activators; 2,300 compounds, 4% hits; AID 720506;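 further: potency means the concentration at half of the fitted maximal effect; 100% = dopamine control response; nearly all actives have a fitted effect of over 70% in size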
# Target sequence (P35462 whole entry, looked up): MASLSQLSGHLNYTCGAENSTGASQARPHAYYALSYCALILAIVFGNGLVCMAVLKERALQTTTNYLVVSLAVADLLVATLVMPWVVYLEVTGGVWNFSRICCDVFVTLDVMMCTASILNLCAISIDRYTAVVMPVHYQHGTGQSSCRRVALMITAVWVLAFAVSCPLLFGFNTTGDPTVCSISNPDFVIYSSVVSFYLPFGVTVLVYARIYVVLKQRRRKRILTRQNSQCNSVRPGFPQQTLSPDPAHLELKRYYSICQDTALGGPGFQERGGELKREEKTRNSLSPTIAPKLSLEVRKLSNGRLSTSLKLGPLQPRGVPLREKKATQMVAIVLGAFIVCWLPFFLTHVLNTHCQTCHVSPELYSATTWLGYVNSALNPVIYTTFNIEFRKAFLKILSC
# D2 ag-3: D2 receptor agonism, beta-arrestin counterscreen; DiscoveRx PathHunter D2 beta-arrestin, luminescence, 90 min; response scale: percent relative to full dopamine signal; 2,300 compounds, 5.9% hits; shares compounds with D2 ag-1; Potency, µM (series often up to 76.9 µM), inactives show at the highest dose activation, most hits filed as activators; further: potency means the concentration at half of the fitted maximal effect; % of control where 0% means no effect; nearly all actives have a fitted effect of over 70% in size
# The depositor's hits bear a star; ? = inconclusive; . = no result shown. Rows were chosen to be rich in hits. Some 2.4% of all compounds tested hit in one or more screens of this group. Unless noted, the call rests on the fitted dose curve; in most records, active means well fitted activation curve with a large enough effect; inconclusive means small, poorly fitted or top-dose-only effect; inactive means flat fitted curve, though single readings scatter.
SMILES,D2 ag-1,D2 PAM-1,D2 antagonist,D2 ag-2,D2 PAM-2,D3 arrestin ag,D2 ag-3
COc1ccc(NC(=O)CN(C)C(=O)C23CC4CC(CC(C4)C2)C3)cc1,1,3,-7,0,0,.,.
COc1ccc(NC(=S)N2CCN(c3ccccn3)CC2)cc1OC,49*,-13,2,2,0,-5%,-3%
CCCc1cc(=O)[nH]c(SCC(=O)N2CCOCC2)n1,1,-2,-1,-8,-2,.,.
Cc1ccc(C(=O)CN2CCN(c3ccccn3)CC2)c(C)c1,.,.,.,?,4,?,?
CC(=O)CC(C)(C)NC(C)=S,34*,-16,-8,-2,-7,-16%,-4%
COc1cccc(CNc2ncnc3ccc(-c4c(C)noc4C)cc23)c1,0,-1,9,.,.,12%,18%
CCOc1ccccc1-n1c(SCC(=O)NC)nnc1-c1ccco1,0,10,-2,0,-3,.,.
O=C(CN1CCN(c2ccccn2)CC1)Nc1cccc(S(=O)(=O)N2CCOCC2)c1,42*,-15,7,4,14,23%,?
COc1cc(Cl)c(C)cc1Nc1ncnc2c1nc1n2CCCC1,0,-6,.,.,.,.,.
O=C(CCN1CCN(c2ccccc2)CC1)Nc1ccccc1F,71*,-16,71*,?,-18,?,25%
Cc1ccc(C(=O)N/N=C\c2ccc(-c3ccc([N+](=O)[O-])cc3)o2)cn1,0,7,4,1,0,.,.
CCCCCCc1cc2cc(S(=O)(=O)c3ccc(F)c(Cl)c3)c(=O)oc2cc1O,34*,-7,8,7,13,28µM*,?
COc1ccc(CCNC(=O)c2ccc(Cn3c(SCc4ccccc4)nc4cccnc43)cc2)cc1,0,15,.,.,.,.,.
O=C(C1CC1)N1CCc2cc(Br)cc(S(=O)(=O)N3CCOCC3)c21,.,.,.,0,25,.,.
COc1ccc(-c2noc(C3CCCN(S(=O)(=O)c4cccc(Cl)c4)C3)n2)cc1OC (configuration not stated),1,13,-1,-3,-3,.,.
CC(=O)c1c(C)[nH]c(C(=O)OCC(=O)Nc2nnc(-c3ccccc3)o2)c1C,0,-2,35*,5,2,2%,-2%
CC(=O)c1ccc(NC(=O)Cn2cnc(S(=O)(=O)N3CCc4ccccc43)c2)cc1,54*,-29,-2,-3,10,-3%,-2%
CC(C)/C=C/CN1CCC(Oc2ccc(C(=O)N3CCCC3)cc2)CC1,.,.,.,.,.,-7%,0%
COc1cc(C(=O)N(Cc2ccccc2)c2cccc(C)c2)ccc1OCC(=O)N1CCOCC1,.,.,.,1,-6,.,.
COCCOC(=O)c1c(C)n(S(=O)(=O)c2ccc(C)cc2)c2ccc(NS(=O)(=O)c3ccc(C)cc3)cc12,0,11,.,.,.,.,.
CC(C(=O)Nc1cccc(S(=O)(=O)N2CCOCC2)c1)N1CCN(C/C=C/c2ccccc2)CC1 (configuration not stated),51*,-23,80*,-2,-12,?,22%
Cc1cccc(NC(=O)COc2ccccc2C(=O)NC(C)c2ccccc2)c1 (configuration not stated),49*,-17,-5,7,-19,?,9%
COc1ccc(OCc2cc(C(=O)N[C@H]3CCCCNC3=O)no2)c(Cl)c1,0,-3,16,-1,21,.,.
CCNCc1ccccc1OCc1ccccc1,0,-10,6,-1,-10,.,.
COc1ccc([C@H]2CC(=O)C=C(c3cc(F)ccc3F)C2)cc1OC,0,17,-8,2,7,5%,20%
Cc1nn(CC(=O)N2CCN(c3ccccn3)CC2)c(=O)c2cc3sccc3n12,1,0,4,-2,-8,.,.
Cc1ccc(NC(=O)c2ccc(NCCCN3CCC(C)CC3)c([N+](=O)[O-])c2)cc1F,29,-17,5,-2,-12,-17%,10%
